Bioassay records deposited in PubChem by National Center for Advancing Translational Sciences (NCATS).
The full list was thinned out, with hits kept by preference.
Pf Dd2 growth: qHTS Primary assay for Inhibitors of Plasmodium falciparum Dd2 growth in vitro; 120,000 tested, 4.3% active; AID 1347417, 2020; Potency, µM (series often up to 28.9 µM), inactives show at the top dose activity, negative = inhibition, hits mostly inhibitors; P. falciparum Dd2 growth, SYBR Green, 72 h; active = well fitted inhibition curve with a large enough effect;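 also: plate controls were DMSO vehicle for no effect and reference drug for full effect; nearly all actives have a fitted effect of over 65% in size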
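Readout: SYBR Green fluorescence, 485 nm excitation, 535 nm emission, after ~16 h lysis at 37C. Before that, Dd2-infected red cells (2.5% hematocrit) grew 72 h with compound, 29 uM top final concentration.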
Numbers without * were called inactive; i = inactive; [ ] = another dose, or the depositor's remark. Potency is read from the fitted curve at half-maximal effect.

SMILES	Pf Dd2 growth
COc1ccc(C(=O)N2C[C@@H](Oc3ccccc3)C[C@H]2C(=O)N2CCOCC2)cc1F	5%
COCCNC(=O)c1cc(-c2ccc(OC)cc2)nc2c1c(C)nn2-c1ccccc1	-30%
CCCc1ccc(CN2CCC(c3nnc(Cn4ccnc4)n3C3CC3)CC2)o1	1%
CN1CCN(c2nc3c(c(=O)[nH]2)CCN(Cc2cc(F)ccc2F)CC3)CC1	41%[5.79 µM]
O=C(Nc1ccc2c(N3CCCC3)ncnc2c1)c1cc(F)ccc1Cl	5µM*
CC(C)n1cc(CN2CCCCCNC(=O)[C@@H]3CCC[C@@H]32)c2ccccc21	i
Cc1noc(C)c1Cc1ccc(C(=O)NC2CCc3nnc(C)n3CC2)o1 (stereo not drawn)	2%
COc1ccccc1C(=O)N1CCC(c2c[nH]c3ccccc23)(c2c[nH]c3ccccc23)CC1	3.5µM*
COc1ccc(C)cc1NC(=O)c1oc2ccc(S(=O)(=O)N3CCOCC3)cc2c1C	33%
Cc1ccc(NC(=O)c2nc(S(C)(=O)=O)ncc2N(Cc2ccco2)Cc2cccs2)c(C)c1	-8%
Cc1noc(-c2ccn3c(CNC(=O)c4ccccc4F)nnc3c2)n1	i
CCOC(=O)c1c(S(=O)(=O)N2CCCC(C(=O)Nc3ncccc3C)C2)c(C)n(C)c1C (stereo not drawn)	i
O=C(c1ccc2c(c1)N(Cc1ccccc1F)C(=O)c1ccccc1S2(=O)=O)N1CCCC1	-12%
N#Cc1ccc(C(=O)N2CCCC(n3cc(-c4nc(-c5ccccc5)no4)nn3)C2)cc1 (stereo not drawn)	4.5µM*
CC1=NS(=O)(=O)N(C)C=C1C(=O)OCc1nc(-c2ccc(F)cc2)no1	56%
COc1ccc(C(=O)Nc2ccc3nc(N4CCC(C)CC4)cc(C)c3c2)cc1	-12%
Cc1ccc(CC(=O)N2CCCN(c3cc(-c4ccc(C)c(C)c4)[nH]n3)CC2)cc1	0%
CN(Cc1nc(COc2ccccc2)no1)CC1(N2CCOCC2)CCCCC1	8.9µM*
CC1=NS(=O)(=O)N(C)C=C1C(=O)OCc1nc(-c2cccc(Cl)c2)no1	100%
Cc1ccc2c(c1)C(C[C@H]1CN(C(=O)CC(C)(C)C)CC[C@H]1CC(=O)O)=NCC2	-20%[44.1 µM]
C1CC(C2CCN(C3CNC3)CC2)CN1 (stereo not drawn)	-4%
Cc1cccc(-n2nc(C)c(CCC(=O)N3CCSCC3)c2Oc2ccccc2)c1	-2%
O=C(CCc1nnn2c1CN(C(=O)Nc1cccc(F)c1)CC2)NC1CC1	i
COc1cc(NC(=O)c2cc3c(N4CCSCC4)nc(C)cn3n2)cc(OC)c1OC	i
CC1(C)[C@H](Cc2cc(CN3CCOCC3)on2)C[C@@H]1NC(=O)Nc1ccc(F)cc1	i
SMILES	Pf Dd2 growth
Cc1ccccc1NC(=O)N(C)CC1CCOC1 (stereo not drawn)	12%[5.79 µM]
Fc1ccc(-c2noc([C@@H]3CCCN3Cc3ccc(Cl)cc3)n2)nc1	i
N#Cc1ccc(CN2CCCC3(COc4ccccc4C(=O)N3)C2)cc1 (stereo not drawn)	-24%
CN1C[C@@H](NC(=O)C2CC2)C[C@H]1c1nc(-c2ccncc2)no1	i
O=C(CN1CCCCCC1)N1CCC(N2C(=O)C3(CCCC3)C2c2ccccc2)CC1 (stereo not drawn)	4.5µM*
Cc1ccc2c(c1)-c1cc(C)nn1C(c1cc(Br)ccc1O)N2 (stereo not drawn)	13µM*
COCCN1CCN(C[C@@H]2C=C(C)[C@H](Cc3nnc(C)o3)C[C@H]2C(C)C)CC1	-13%[44.1 µM]
CCn1cc(C(=O)N2CCN(c3ccc(F)cc3)CC2)c(=O)c2cc(S(=O)(=O)N(C)C3CCCCC3)ccc21	-8%
C[S+](=O)([O-])N1Cc2ccccc2CC2(CCCN(Cc3ccccc3)C2)C1 (stereo not drawn)	-12%
CCc1ccc(-n2c(=O)c3cccnc3n2CC(=O)Nc2cc(F)ccc2F)cc1	5µM*
O=C1CCN(C(=O)C2CCN(C(=O)c3ccco3)CC2)CCCCCCN1	21%
CCC(C)OC(=O)/C(C#N)=C\c1ccc(-c2ccccc2Cl)o1 (stereo not drawn)	79%
N#Cc1ccccc1CN1C(=O)NC(c2cccnc2)(C2CCNCC2)C1=O (stereo not drawn)	-8%
CCN(CC)Cc1ccc2c(c1)CN(C(=O)c1cccc(F)c1)CCO2	6.3µM*
CCc1cn(C[C@H](NCC(C)(C)C)C(=O)O)c(=O)[nH]c1=O	i
O=C1NCCCCCCN(C(=O)Nc2ccccc2F)[C@H]2CCCC[C@@H]12	-29%
Cc1cccc(Cl)c1NC(=O)CN1C(=O)NC2(CCC(C)CC2)C1=O (stereo not drawn)	2%
COc1ccc(CN2CC[C@@H]3[C@H]2C(=O)NC[C@H](CCC(=O)NCc2ccco2)N3C)cc1	34%
CCN1CC(c2ccccc2)CC2(CCN(C(=O)c3cnc(C)nc3)CC2)C1 (stereo not drawn)	11%
O=C(c1ccccc1F)N1CCn2c(nn(-c3ccncc3)c2=O)C1	12%[44.1 µM]
COc1ccc(-c2cn3c(n2)sc2cc(C(=O)NCCCN4CCN(C)CC4)ccc23)cc1	2.5µM*
CN1CCN(c2nc3c(c(=O)[nH]2)CCN(Cc2ccc(Br)s2)CC3)CC1	19%[5.79 µM]
O=C1NC2(CCN(C(=O)Cc3ccccc3)C2)OCc2ccccc21 (stereo not drawn)	i
Cn1cc(CN2C[C@H](C(=O)Nc3nccs3)C[C@@H]2c2cccc(C(F)(F)F)c2)cn1	-26%[44.1 µM]
CCCCNCc1ccc(OCC(O)CN2CCSCC2)c(OC)c1 (stereo not drawn)	-29%
SMILES	Pf Dd2 growth
Cc1ccc(Cn2ccnc2SCC(=O)NCc2ccccc2)cc1	i
COc1ccc(CN2C(=O)c3oc4ccccc4c(=O)c3C2c2ccc(O)c(OC)c2)cc1 (stereo not drawn)	-16%
O=C(O)Cn1c(-c2cccs2)cc2cc(Cl)ccc21	-15%
CC(=O)N1CC2(CCCN2CC2CC2)Cc2ccccc21 (stereo not drawn)	10µM*
CCN(CC)C(=O)c1ccc(Nc2nnc(-c3ccc(C)c(S(=O)(=O)NC)c3)c3ccccc23)cc1	3.2µM*
CCOc1cc(CN(C)C(=O)CC2C(=O)NCCN2Cc2ccccc2)ccc1OC (stereo not drawn)	-15%
O=C(Nc1ccc(-c2nnc3n2CCCC3)cc1)Nc1cccc(Cl)c1	-8%
CC1CCCN(C(=O)c2cc3ccc4cccnc4c3[nH]2)C1 (stereo not drawn)	-13%
CC(C)n1cnnc1CC1CCN(S(=O)(=O)Cc2ccccc2)C1 (stereo not drawn)	-2%
O=C(NC[C@H]1OC[C@@H](N(Cc2ccccc2)Cc2ccccc2)[C@@H]1O)Nc1ccccc1	i
CCNc1ncnc2sc3c(c12)CCN(C(=O)c1ccnn1C)C3	11µM*
CCOCCOC1CCN(S(=O)(=O)c2cnn(CC)c2)CC1	80%
O=C(C1CCC1)N1CCOc2ccc(CN3CCc4ccccc4C3)cc2C1	10µM*
Cc1onc(-c2cnn(C)c2NCc2ccccc2)c1C(=O)N1CCC(c2ccccc2)CC1	i
COc1ccc(NC(=O)C2CCN(c3cc(C(F)(F)F)ncn3)CC2)cc1	i
COc1ccc(N2CCN(C(=O)c3ccc4c(c3)N(Cc3cc(C)ccc3C)C(=O)c3ccccc3S4=O)CC2)cc1 (stereo not drawn)	-17%
CCOC(=O)c1sc(NC(=O)C(C)Sc2nc(-c3ccccc3)cc(C(F)(F)F)n2)c(C(=O)OC)c1C (stereo not drawn)	0.71µM*
CCOC(=O)c1c(NC(=O)c2ccc(S(=O)(=O)N(C)C3CCCCC3)cc2)sc2c1CCN(C(C)C)C2	11µM*
Cc1nn(-c2ccccc2)c(C)c1[C@@H]1C=C[C@@H](NC(=O)CCCC(=O)O)C1	-1%[44.1 µM]
O=C(NC[C@H]1OC[C@@H](NC2CCC(F)(F)CC2)[C@@H]1O)N1CCOCC1	5%[44.1 µM]
C=CCOC(=O)Nc1nc2c(s1)C[C@@H]1[C@](C)(CO)[C@H](O)CC[C@@]1(C)[C@@H]2CC(=O)NC(C)C	-9%
